Experimental data reported in PubChem BioAssay (NCATS).
Several values for one entry are separate records, joined by “and”; a condition that tells them apart may be missing. Identical values can stand only once. Inconclusive results are not listed. Activity calls are given as the source filed them. Unless noted, calls come from the whole dose curve; as a rule, active = well fitted curve in the direction sought with a large enough effect; inconclusive = small, poorly fitted or top-dose-only effect, or another doubt; inactive = no such curve, though single readings can be large; an effect the other way counts as inactive or inconclusive.

Experiments:
[1] = AP1 Signaling Pathway (AID 357; active = well fitted curve in either direction with a large enough effect, not every such curve was filed as active; note: % is set by controls: 0 for no effect and ±100 for the full control effect); details: ME-180 AP-1-bla reporter, EGF-induced, beta-lactamase ratio, 5 h
How it was run: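 AP-1-bla ME-180 cells with beta-lactamase reporter under AP-1 response element, stimulated with EC50 EGF; compounds titrated, 5 hours at 37 degrees Celsius. CCF4 read at 460/530 nm ratio; positive and negative modulators judged by AC50.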

[2] = NFAT Signaling Pathway (AID 444; active = well fitted curve in either direction with a large enough effect, not every such curve was filed as active;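 note: carbachol stimulus at about its EC50 of 1 µM final; % is set by controls: 0 for no effect and ±100 for the full control effect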); details: Jurkat NFAT-bla M1, carbachol, beta-lactamase ratio, 5 h
How it was run: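 Read-out: CCF4 FRET ratio (460 nm/530 nm) after 1 h RT dye loading, used for %activity and AC50 from titration series. Cells: Jurkat NFAT-β-lactamase/M1 line, treated with compound plus 1 uM carbachol for 5 h, 37 °C.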

[3] = Stat Signaling Pathway (AID 446; active = well fitted curve in either direction with a large enough effect, not every such curve was filed as active;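 note: ME-180 cervical cancer cells given 40 pM IL-6 alongside compound; SIE-controlled beta-lactamase reporter measured as 460/530 nm FRET emission ratio; % is set by controls: 0 for no effect and ±100 for the full control effect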); details: ME-180 SIE beta-lactamase reporter, IL-6 stimulated, 5 h
How it was run: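 Screening format detects activators and inhibitors alike: ME-180 SIE-bla cells stimulated at 40 pM IL-6 for 5 hrs with compound, then dual-emission beta-lactamase read at 405 nm excitation.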

[4] = molecular target: Mitogen-activated protein kinase 10 (Mus musculus) (UniProt Q61831); test: JNK3 AlphaScreen Assay (AID 530; active = well fitted curve in either direction with a large enough effect, not every such curve was filed as active;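 note: kinase came from lysate of stimulated human HepG2 cells; signal reports phosphorylation of biotinylated GST-cJun 1-79 at Ser73 with 10 µM ATP; % is set by controls: 0 for no effect and ±100 for the full control effect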); details: JNK3 lysate, c-Jun phosphorylation; series mostly up to 57.1 µM
How it was run: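 Room-temperature AlphaScreen kinase assay; pre-activated HepG2 lysate as JNK3 source, biotin-GST-cJun(1-79) substrate, 10 uM ATP, compound 15 min preincubation.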

[5] = molecular target: 3',5'-cyclic-AMP phosphodiesterase 4B (Homo sapiens) (UniProt Q07343); test: qHTS Assay for Inhibitors of PDE-IV (AID 607; active = well fitted activation curve with a large enough effect in the main read-out, with a control signal flat, not every such curve was filed as active; note: % of control where 0% means no effect); details: HEK293 ACTOne CNG channel cells, membrane potential fluorescence; series mostly up to 22.9 µM
Sequence of 3',5'-cyclic-AMP phosphodiesterase 4B (Homo sapiens) (Q07343 whole entry, looked up): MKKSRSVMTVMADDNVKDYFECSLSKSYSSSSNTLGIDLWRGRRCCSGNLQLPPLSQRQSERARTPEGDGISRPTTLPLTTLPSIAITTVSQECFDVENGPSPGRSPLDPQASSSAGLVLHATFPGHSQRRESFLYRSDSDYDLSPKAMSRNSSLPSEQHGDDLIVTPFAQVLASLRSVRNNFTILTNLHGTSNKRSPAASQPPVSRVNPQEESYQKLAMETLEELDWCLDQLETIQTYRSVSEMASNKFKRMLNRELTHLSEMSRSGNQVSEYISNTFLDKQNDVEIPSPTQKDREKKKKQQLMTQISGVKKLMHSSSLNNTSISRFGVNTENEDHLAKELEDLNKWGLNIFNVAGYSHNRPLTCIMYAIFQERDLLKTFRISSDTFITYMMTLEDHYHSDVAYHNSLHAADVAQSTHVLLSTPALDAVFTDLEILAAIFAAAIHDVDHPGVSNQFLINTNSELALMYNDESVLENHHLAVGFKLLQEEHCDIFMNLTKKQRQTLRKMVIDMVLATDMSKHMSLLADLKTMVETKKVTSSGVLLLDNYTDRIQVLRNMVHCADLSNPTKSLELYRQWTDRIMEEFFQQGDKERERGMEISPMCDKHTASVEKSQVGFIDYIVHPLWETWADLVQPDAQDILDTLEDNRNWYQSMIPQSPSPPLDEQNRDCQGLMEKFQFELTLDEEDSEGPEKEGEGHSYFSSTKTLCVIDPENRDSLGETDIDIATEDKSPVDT
How it was run: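 The readout is membrane depolarisation from a cAMP-sensing CNG channel, detected with a potential dye at ex 535/em 590. Cells were HEK293-derived (endogenous PDE-IV) at 1000 cells/well, titrated up to 22.9 uM final.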

[6] = molecular target: alpha-glucosidase (Oryza sativa, rice) (UniProt Q653V4); test: Counterscreen for Glucocerebrosidase Inhibitors: qHTS Assay for Rice alpha-Glucosidase at pH 5.0 (AID 997); details: rice alpha-glucosidase enzyme activity; series mostly up to 76.9 µM;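 note: 0% = full activity with enzyme and -100% = basal without enzyme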
How it was run: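 Rice alpha-glucosidase (4 nM final) with 400 uM 4-methylumbelliferyl-alpha-D-glucopyranoside in citrate buffer pH 5.0, 20 min at room temperature, stopped at pH 10; fluorescence 365/440 nm, compounds 0.7 nM–77 uM, AC50 from Hill fits.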

[7] = qHTS Assay for Lipid Storage Modulators (AID 1519; calls by dose curve); details: Drosophila S3 cells, BODIPY lipid droplet/cell ratio, laser cytometry, cells loaded with oleic acid; for activity change, negative = inhibition: at 25.7 µM (top of the series)
How it was run: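 Cells seeded at 5,000 per well were treated with compounds over a concentration series and loaded with oleic acid (400 uM, as added). Lipid droplet fluorescence (488 nm excitation, 500-530 nm channel) was read by laser-scanning cytometry and normalized to 20 uM Triacsin C.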

[8] = molecular target: Cytochrome P450 1A2 (Homo sapiens) (UniProt P05177); test: p450-cyp1a2 (AID 410; calls by dose curve; note: potency is the fitted concentration of half-maximal effect;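 for activity change, negative = inhibition: -100% = full effect of reference inhibitor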); details: recombinant CYP1A2, luciferin-ME demethylation, luminescence; series mostly up to 57 µM
Sequence of Cytochrome P450 1A2 (Homo sapiens) (P05177 whole entry, looked up): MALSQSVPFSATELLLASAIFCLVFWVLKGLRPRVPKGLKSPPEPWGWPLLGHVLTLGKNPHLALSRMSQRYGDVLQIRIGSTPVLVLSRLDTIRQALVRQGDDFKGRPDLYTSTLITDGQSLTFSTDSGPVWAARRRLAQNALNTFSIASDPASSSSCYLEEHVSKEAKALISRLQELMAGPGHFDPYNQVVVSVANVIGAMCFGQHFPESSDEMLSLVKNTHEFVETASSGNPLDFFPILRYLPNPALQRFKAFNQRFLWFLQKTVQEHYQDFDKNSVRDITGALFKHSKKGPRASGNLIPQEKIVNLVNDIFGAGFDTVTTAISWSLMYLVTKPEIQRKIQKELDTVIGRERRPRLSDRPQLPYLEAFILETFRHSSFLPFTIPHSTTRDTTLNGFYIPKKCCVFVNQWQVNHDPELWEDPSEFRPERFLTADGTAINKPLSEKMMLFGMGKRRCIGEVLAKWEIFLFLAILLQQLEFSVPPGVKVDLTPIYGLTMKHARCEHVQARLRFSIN
How it was run: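 Inhibition was calculated relative to 57 uM furafylline (full inhibition). The reaction used human CYP1A2 at 20nM with Luciferin-ME at its Km, 100uM, driven by an NADPH-regenerating system for 60 min at room temperature.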

[9] = molecular target: ATP-dependent 6-phosphofructokinase (Trypanosoma brucei brucei) (UniProt O15648); test: qHTS Assay to Find Inhibitors of T. brucei phosphofructokinase: hit validation (AID 492961); details: T. brucei PFK, ADP-Glo luminescence; series mostly up to 24.3 µM
Sequence of ATP-dependent 6-phosphofructokinase (Trypanosoma brucei brucei) (O15648 whole entry, looked up): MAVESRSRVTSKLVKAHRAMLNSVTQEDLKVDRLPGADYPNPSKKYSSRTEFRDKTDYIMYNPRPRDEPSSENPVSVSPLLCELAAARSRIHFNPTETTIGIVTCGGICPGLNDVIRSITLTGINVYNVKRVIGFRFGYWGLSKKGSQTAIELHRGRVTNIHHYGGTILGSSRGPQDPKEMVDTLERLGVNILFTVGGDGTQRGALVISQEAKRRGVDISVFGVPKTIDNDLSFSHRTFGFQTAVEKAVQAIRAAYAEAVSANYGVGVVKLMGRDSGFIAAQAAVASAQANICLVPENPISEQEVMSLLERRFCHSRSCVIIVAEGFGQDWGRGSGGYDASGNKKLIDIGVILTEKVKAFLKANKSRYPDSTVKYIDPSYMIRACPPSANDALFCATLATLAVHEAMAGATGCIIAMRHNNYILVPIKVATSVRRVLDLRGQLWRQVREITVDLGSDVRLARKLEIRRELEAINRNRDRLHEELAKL
How it was run: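 In this biochemical qHTS validation, titrated compounds were tested against 1.25 nM PFK with 0.1 mM ATP and 0.5 mM F6P. Percent activity came from controls lacking or containing enzyme.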

[10] = molecular target: Ubiquitin carboxyl-terminal hydrolase 1 (Homo sapiens) (UniProt O94782); test: Inhibitors of USP1/UAF1: Pilot qHTS (AID 504865); details: purified USP1/UAF1, Ub-rhodamine cleavage fluorescence; series mostly up to 54.9 µM; note: nearly all actives have a fitted effect of over 35% in size; note: potency is the fitted concentration of half-maximal effect
Sequence of Ubiquitin carboxyl-terminal hydrolase 1 (Homo sapiens) (O94782 whole entry, looked up): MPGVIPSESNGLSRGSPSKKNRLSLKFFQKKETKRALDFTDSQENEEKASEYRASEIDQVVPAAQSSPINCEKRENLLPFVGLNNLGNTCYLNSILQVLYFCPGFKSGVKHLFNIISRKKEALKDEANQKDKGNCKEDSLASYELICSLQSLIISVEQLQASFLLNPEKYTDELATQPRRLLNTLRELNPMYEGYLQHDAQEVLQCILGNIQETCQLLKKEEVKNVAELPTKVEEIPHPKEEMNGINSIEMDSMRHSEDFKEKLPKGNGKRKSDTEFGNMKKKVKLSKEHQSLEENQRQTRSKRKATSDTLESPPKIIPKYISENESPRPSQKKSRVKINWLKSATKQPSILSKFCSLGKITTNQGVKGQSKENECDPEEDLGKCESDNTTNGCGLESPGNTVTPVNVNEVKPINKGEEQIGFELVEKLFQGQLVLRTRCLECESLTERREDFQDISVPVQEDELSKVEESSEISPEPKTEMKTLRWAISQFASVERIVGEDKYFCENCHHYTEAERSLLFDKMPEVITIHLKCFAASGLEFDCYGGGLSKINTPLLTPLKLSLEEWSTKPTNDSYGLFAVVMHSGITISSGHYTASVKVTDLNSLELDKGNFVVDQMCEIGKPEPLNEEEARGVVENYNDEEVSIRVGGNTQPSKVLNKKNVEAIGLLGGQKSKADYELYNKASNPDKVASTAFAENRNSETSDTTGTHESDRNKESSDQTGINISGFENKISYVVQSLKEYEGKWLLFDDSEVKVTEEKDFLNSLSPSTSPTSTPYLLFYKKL
How it was run: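 Deubiquitinase activity followed as kinetic rhodamine fluorescence release from 150 nM Ub-Rho. 1 nM USP1/UAF1 with compound, after 15 min room-temperature preincubation, in HEPES pH 7.8 buffer containing TCEP, EDTA, BSA and Tween-20.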

[11] = molecular target: Luciferin 4-monooxygenase (Photinus pyralis) (UniProt P08659); test: Biochemical firefly luciferase enzyme assay for NPC (AID 624030);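 note: purified P. pyralis luciferase at 10 nM with luciferin and ATP substrate; 0% = DMSO and -100% = full luciferase inhibition by PTC124 control; nearly all actives have a fitted effect of over 70% in size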; details: purified P. pyralis luciferase, luminescence, 5 min; series mostly up to 58.6 µM
Sequence of Luciferin 4-monooxygenase (Photinus pyralis) (P08659 whole entry, looked up): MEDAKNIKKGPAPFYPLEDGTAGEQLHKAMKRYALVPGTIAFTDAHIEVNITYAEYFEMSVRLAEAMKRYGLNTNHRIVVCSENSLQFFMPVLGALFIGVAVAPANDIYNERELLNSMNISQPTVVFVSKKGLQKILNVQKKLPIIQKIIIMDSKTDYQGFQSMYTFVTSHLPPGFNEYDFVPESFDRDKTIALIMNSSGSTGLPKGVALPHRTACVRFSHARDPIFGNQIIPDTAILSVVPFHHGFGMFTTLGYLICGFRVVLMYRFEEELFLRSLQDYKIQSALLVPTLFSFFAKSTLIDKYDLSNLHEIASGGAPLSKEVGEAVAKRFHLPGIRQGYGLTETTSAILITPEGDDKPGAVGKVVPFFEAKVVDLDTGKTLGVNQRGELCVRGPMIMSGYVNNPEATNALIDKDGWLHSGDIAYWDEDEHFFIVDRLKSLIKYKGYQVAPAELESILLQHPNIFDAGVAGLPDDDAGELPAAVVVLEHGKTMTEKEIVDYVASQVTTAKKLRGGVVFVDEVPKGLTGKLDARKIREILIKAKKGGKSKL
How it was run: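 Direct inhibition of firefly luciferase enzyme (10 nM final, 50 mM Tris Acetate) assessed by luminescence within 5 minutes. Percent activity scaled between DMSO and PTC124 positive control, with concentration-effect curves classified by fit quality and response.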

[12] = qHTS profiling for inhibitors of Plasmodium falciparum proliferation (AID 504749); note: potency is the fitted concentration of half-maximal effect;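 for activity, negative = inhibition: 0% = DMSO vehicle and full inhibition = artemisinin control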; for all read-outs here: nearly all actives have a fitted effect of over 60% in size; details: P. falciparum in erythrocytes, SYBR Green DNA, 72 h; for activity, negative = inhibition: at 28.7 µM (top of the series)
How it was run: (§1)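 Three-day growth assay of blood-stage parasites in erythrocytes (0.3% parasitemia, 2.5% hematocrit) at 37 C, 5% CO2, quantified by SYBR Green DNA staining after overnight detergent lysis.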

AS120 = test: as above; details: P. falciparum in erythrocytes, SYBR Green DNA, 72 h; series mostly up to 28.7 µM
How it was run: as §1

CP238 = test: as above; details: P. falciparum in erythrocytes, SYBR Green DNA, 72 h; series mostly up to 12.8 µM
How it was run: as §1

CP250 = test: as above; details: P. falciparum in erythrocytes, SYBR Green DNA, 72 h; series mostly up to 12.8 µM
How it was run: as §1

CP262 = test: as above; details: P. falciparum in erythrocytes, SYBR Green DNA, 72 h; series mostly up to 12.8 µM
How it was run: as §1

CP265 = test: as above; details: P. falciparum in erythrocytes, SYBR Green DNA, 72 h; series mostly up to 12.8 µM
How it was run: as §1

FAB9 = test: as above; details: P. falciparum in erythrocytes, SYBR Green DNA, 72 h; series mostly up to 12.8 µM
How it was run: as §1

[13] = molecular target: Glucocorticoid receptor (Homo sapiens) (UniProt P04150); test: GR-GFP Redistribution (AID 450;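 active = compounds whose dose series gives a full or clear partial fitted curve of increased nuclear translocation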; note: potency is the fitted concentration of half-maximal effect); details: U2OS GR-GFP nuclear translocation, laser cytometry, 2 h
Sequence of Glucocorticoid receptor (Homo sapiens) (P04150 whole entry, looked up, the tested form may be a part): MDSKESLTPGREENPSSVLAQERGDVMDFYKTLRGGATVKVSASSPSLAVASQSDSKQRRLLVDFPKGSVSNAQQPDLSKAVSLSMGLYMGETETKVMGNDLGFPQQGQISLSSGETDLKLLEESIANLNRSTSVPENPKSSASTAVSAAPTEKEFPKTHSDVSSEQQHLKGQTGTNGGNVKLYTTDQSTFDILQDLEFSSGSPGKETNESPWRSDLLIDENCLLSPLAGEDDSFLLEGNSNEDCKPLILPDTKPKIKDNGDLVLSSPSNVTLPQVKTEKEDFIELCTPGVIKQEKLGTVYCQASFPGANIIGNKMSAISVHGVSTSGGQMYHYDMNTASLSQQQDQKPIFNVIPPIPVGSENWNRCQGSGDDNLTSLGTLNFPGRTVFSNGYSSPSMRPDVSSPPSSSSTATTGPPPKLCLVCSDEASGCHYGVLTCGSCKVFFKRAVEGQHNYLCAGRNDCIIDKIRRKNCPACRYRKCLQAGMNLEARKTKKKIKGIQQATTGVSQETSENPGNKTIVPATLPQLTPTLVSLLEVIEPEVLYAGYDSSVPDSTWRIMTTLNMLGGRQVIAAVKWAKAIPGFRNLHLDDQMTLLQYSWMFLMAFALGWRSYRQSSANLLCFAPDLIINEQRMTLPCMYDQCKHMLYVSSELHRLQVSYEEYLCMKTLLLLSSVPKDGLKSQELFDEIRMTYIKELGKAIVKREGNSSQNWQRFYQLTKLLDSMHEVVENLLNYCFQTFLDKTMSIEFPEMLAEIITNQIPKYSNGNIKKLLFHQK

[14] = molecular target: Glucocorticoid receptor (Homo sapiens) (UniProt P04150); test: GR-EFC Redistribution (AID 451; calls by dose curve; note: potency is the fitted concentration of half-maximal effect); details: CHO-K1 GR-EFC translocation, beta-gal luminescence, 2 h
How it was run: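 Translocation of GR-ED fusion to nuclear EA restores b-gal, read by luminescence after 1 h room-temperature detection. Engineered CHO-K1 biosensor cells, 1,000/well, exposed 2 h at 37 C to titrations up to 46 uM final.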

[15] = measured here: cell count channel max response
[16] = measured here: lipid channel max response

Compound: CC1=C(C(=O)O)N2C(=O)[C@@H](NC(=O)[C@@H](N)c3ccccc3)[C@@H]2SC1
- activity change, negative = inhibition ([1]; at 17.2 µM (top of the series)): 16.3% (inactive)
- activity change, negative = inhibition ([1]; at 38 µM (top of the series)): 11% (inactive)
- activity change, negative = inhibition ([2]; at 17.2 µM (top of the series)): -9.84% (inactive)
- activity change, negative = inhibition ([2]; at 38 µM (top of the series)): -0.753% (inactive)
- activity, negative = inhibition ([3]; at 17.2 µM (top of the series)): 10.2% (inactive)
- activity, negative = inhibition ([3]; at 38 µM (top of the series)): 30.7% (inactive)
- Potency [4]: inactive
- Potency [5]: inactive
- outcome [6]: inactive
- activity change, negative = inhibition [7]: -1.09% (inactive)
- max response [7, 15]: 0.948%
- max response [7, 16]: -0.484%

Compound: CC(C)NC[C@H](O)c1cc(O)cc(O)c1
- activity change, negative = inhibition ([1]; at 17.2 µM (top of the series)): -17.9% (inactive)
- activity change, negative = inhibition ([1]; at 38 µM (top of the series)): -18.1% (inactive)
- Potency [8]: inactive
- activity change, negative = inhibition ([2]; at 17.2 µM (top of the series)): -4.38% (inactive)
- activity change, negative = inhibition ([2]; at 38 µM (top of the series)): 2.58% (inactive)
- activity, negative = inhibition ([3]; at 7.69 µM (top of the series) unless noted): 14.6% [at 17.2 µM] (inactive)
- Potency [4]: inactive
- Potency [5]: inactive
- outcome [6]: inactive
- activity change, negative = inhibition [7]: -2.07% (inactive)
- max response [7, 15]: 14.3%
- max response [7, 16]: 12.4%
- outcome [9]: inactive
- Potency [10]: inactive
- outcome [11]: inactive
- activity, negative = inhibition ([12]; parasite line A): 15.2% (inactive)
- activity, negative = inhibition ([12]; parasite line B): 4.36% (inactive)
- Potency (AS120): inactive
- Potency (CP238): inactive
- Potency (CP250): inactive
- Potency (CP262): inactive
- Potency (CP265): inactive
- Potency (FAB9): inactive

Compound: CCN(CC)CCC[C@H](C)Nc1c2ccc(Cl)cc2nc2ccc(OC)cc12
- activity change, negative = inhibition ([1]; at 17.2 µM (top of the series)): 28.6% (inactive)
- activity change, negative = inhibition ([1]; at 38 µM (top of the series)): 21.9% (inactive)
- Potency [8]: 2 µM (active) and 1 µM (active)
- Potency [4]: inactive
- Potency [5]: inactive
- outcome [6]: inactive
- activity change, negative = inhibition [7]: -0.0943% (inactive)
- max response [7, 15]: -11.8%
- max response [7, 16]: -13%
- outcome [9]: inactive
- Potency [10]: 31600 nM (active)
- outcome [11]: inactive
- Potency ([12]; parasite line A): 224 nM (active)
- Potency ([12]; parasite line B): 282 nM (active)
- Potency (AS120): 794 nM (active)
- Potency (CP238): 1120 nM (active)
- Potency (CP250): 447 nM (active)
- Potency (CP262): 426 nM (active)
- Potency (CP265): 891 nM (active)
- Potency (FAB9): 447 nM (active)

Compound: CN1Cc2c(N)cccc2[C@H](c2ccccc2)C1
- activity change, negative = inhibition ([1]; at 17.2 µM (top of the series)): -6.53% (inactive)
- activity change, negative = inhibition ([1]; at 38 µM (top of the series)): -7.55% (inactive)
- Potency [8]: 31.6 µM (active) and 6.31 µM (active)
- activity change, negative = inhibition ([2]; at 17.2 µM (top of the series)): -6.69% (inactive)
- activity change, negative = inhibition ([2]; at 38 µM (top of the series)): -5.66% (inactive)
- Potency [13]: > 46 µM (inactive) and > 20.6 µM (inactive)
- Potency [14]: > 46 µM (inactive) and > 20.6 µM (inactive)
- Potency [4]: inactive
- Potency [5]: inactive
- outcome [6]: inactive
- activity change, negative = inhibition [7]: 1.09% (inactive)
- max response [7, 15]: -0.662%
- max response [7, 16]: 0.613%
- Potency [10]: inactive
